The list is not random: actives were taken first. Their share in the collection is about 6.7%.
BoNT-A LC inh2: BoNT/A light chain protease inhibitors, primary screen, biochemical, flow cytometry, MLPCN library; Botulinum neurotoxin type A light chain protease (Clostridium botulinum A str. ATCC 3502); multiplex microsphere protease substrate cleavage; inhibition, % at 10 µM; hit rate 0.17% among 360,000; AID 588499, 2011; also: plate controls were buffer without enzyme for full effect and enzyme alone for no effect
BoNT-F LC inh: BoNT/F light chain protease inhibitors, primary screen, biochemical, flow cytometry, MLPCN library. Botulinum neurotoxin type F light chain protease (Clostridium botulinum). Multiplex microsphere protease cleavage assay. inhibition, % at 10 µM. hit rate 0.22% among 360,000. AID 588497, 2011; in the data active = inhibition above about 35%, passing the limit was not always enough; inconclusive = no clear call, values can overlap the other calls; also: plate controls were buffer without enzyme for full effect and enzyme alone for no effect
Autofluor counter: flagged as autofluorescent in microsphere protease counterscreen. AID 624483. hit rate 3.1% among 360,000. fluorescence intensity (concentration not given with the values). compound autofluorescence counterscreen, microsphere flow cytometry; hits give high values; in the data active = fluorescence intensity above about 16000; inconclusive = no clear call, values can overlap the other calls
GDH-TPI inh: GDH-TPI coupling enzyme inhibitors, primary screen, artefact control for M. tuberculosis FBA inhibitor project, biochemical, absorbance, full deck. inhibition, % at 4.8 µM. hit rate 1.2% among 360,000. GDH-TPI coupled enzyme counterscreen, NADH absorbance; in the data active = inhibition above about 30%;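 also: 0% = DMSO wells and 100% = wells lacking the enzyme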
Anthrax LF inh2: Bacillus anthracis LF protease inhibitors, primary screen, biochemical, multiplex microsphere, MLPCN library; Lethal factor (Bacillus anthracis), P15917; hit rate 0.12% among 360,000; multiplex microsphere protease cleavage assay; inhibition, % at 10 µM; AID 588501, 2011; also: plate controls were buffer without enzyme for full effect and enzyme alone for no effect
FBA Mtb inh: Mtb FBA enzyme inhibitors, primary screen, biochemical, fluorescence, strain H37Rv. purified M. tuberculosis FBA, fluorescence read-out. inhibition, % at 1 µM. hit rate 2.3% among 360,000. AID 588726, 2011; in the data active = inhibition above about 27%;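 also: 0% = vehicle and 100% = reference inhibitor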
Numbers without * were called inactive; ? = inconclusive; . = no result given; + = active, no number. Rule as the data show it, unless noted: active = inhibition above about 30%; inconclusive = no clear call, values can overlap the other calls; inactive = below that.

SMILES	BoNT-A LC inh2	BoNT-F LC inh	Autofluor counter	GDH-TPI inh	Anthrax LF inh2	FBA Mtb inh
CCOc1cc(C(=O)NCc2ccccc2)ccc1OCC(=O)N1CCCCC1	-0.4	-4.7	2769	-6.1	1.3	4.2
CCN(C(=O)COc1cc(=O)n(CC)c2ccccc12)c1cccc(Cl)c1	-0.6	-2.1	20694*	4.8	-2.1	-1.4
Oc1ccc(C[C@H]2CNC(=S)N2CC2CCCN2C[C@H](Cc2ccccc2)N2C[C@H](Cc3ccc(O)cc3)N(CCc3ccccc3)C2=S)cc1 (stereo partly drawn)	-0.2	-7.8	2945	34.0*	-3.6	1.4
COc1ccc(NC(=O)c2oc3ccccc3c2NC(=O)c2ccco2)c(OC)c1	-1.6	-3.7	23875*	-3.7	-1.3	2.9
O=C(CC1C(=O)NCCN1Cc1c(F)cccc1Cl)NCCCn1ccnc1 (stereo not drawn)	0.1	-7.2	2243	-0.4	-2.5	0.9
Cc1cc(N2CCN(C(=O)c3ccco3)CC2)n2nc(-c3cccc(Cl)c3)cc2n1	?	0.6	16545*	11.4	1.1	2.1
CCOCC(=O)Nc1c(C(=O)Nc2ccc(OC)cc2OC)oc2ccccc12	?	-0.9	24944*	12.7	-1.4	-1.1
CC1(C)CC(=O)C(C(c2ccco2)C2C(=O)CC(C)(C)CC2=O)C(=O)C1	-0.6	-2.4	23157*	12.1	-1.9	0.5
Cc1ccc(S(=O)(=O)N2CCOCC2)cc1C(=O)Nc1ccccc1F	-0.2	3.1	6279	-2.1	3.9	-1.8
O=C(c1cc2cc([N+](=O)[O-])ccc2s1)N1CCCCC1	-0.8	-2.3	4387	7.9	-4.6	-1.7
COc1cc(/C=N/NC(=O)C(=O)NCc2cccnc2)ccc1O	-2.2	-4.5	9833	34.5*	-3.0	0.2
O=C1CCCc2sccc2N1	0.9	1.0	8046	-2.4	5.2	-4.3
CCOc1ccc2c(CC)cc(=O)oc2c1OCC	-0.3	-2.9	6992	3.8	-1.8	12.1
O=C(/C=C/c1ccc([N+](=O)[O-])cc1)NCCSc1ccccc1	?	-2.6	23722*	11.3	-1.3	-1.9
CC1=C(C(=O)OCC2CCCO2)C(c2ccccc2)NC(=O)N1 (stereo not drawn)	0.7	-6.9	10805	-0.8	-4.1	-0.8
CC(C)C(=O)N1N=C(c2ccc(NS(C)(=O)=O)cc2)CC1c1cccs1 (stereo not drawn)	-0.9	-9.7	7486	28.5	-1.4	+
CCn1c(SCC(=O)NCc2ccco2)nc2c1c(=O)n(C)c(=O)n2C	-0.7	-1.8	11516	11.4	-1.1	-1.1
O=C(CCCC(=O)OCC(Cl)=C(Cl)Cl)Nc1cccc(F)c1	0.7	-0.1	22287*	-5.8	-2.6	-2.1
CCCn1c(SCC(=O)NCc2ccco2)nc2c1c(=O)n(C)c(=O)n2C	1.0	-1.4	22819*	5.3	-0.1	-0.4
CC(C)(C)c1cc(NS(=O)(=O)c2ccc3c(c2)OCCO3)on1	7.1	9.6	13966	10.7	3.2	-2.8
COc1ccc(CC(=O)NCCS(=O)(=O)N2CCN(c3ccccc3)CC2)cc1OC	.	.	.	7.4	.	-0.4
CS(=O)(=O)N(CC(=O)N1CCCC1)c1ccc2c(c1)OCCO2	5.0	4.4	21840*	3.7	0.6	5.8
O=C(NN1C(=O)c2ccccc2NC1c1ccccn1)c1ccc(Br)cc1 (stereo not drawn)	0.1	-0.2	6617	2.1	-3.1	-1.8
Cc1cc(C)cc(OCCNC(=O)C2CCN(S(=O)(=O)c3ccccc3)CC2)c1	-5.0	-6.4	7027	3.8	-2.6	-1.7
COc1ccc(CCNC(=O)COC(=O)c2ccco2)cc1OC	0.6	10.1	3822	-10.6	4.5	-11.5
SMILES	BoNT-A LC inh2	BoNT-F LC inh	Autofluor counter	GDH-TPI inh	Anthrax LF inh2	FBA Mtb inh
CCCC1=C(C(=O)OCC)C(/C=C/c2ccccc2)n2ncnc2N1 (stereo not drawn)	?	-6.3	21846*	3.0	0.6	-3.5
O=C(NCc1ccccc1)c1csc2c1CCCC2	0.0	-1.0	2622	7.8	0.9	1.1
Cc1cccc(NC(=O)c2ccc(-n3cccn3)c([N+](=O)[O-])c2)c1	-1.1	-8.8	3292	9.8	4.5	0.9
COCCCNC(=O)/C(C#N)=C/c1c(N2CCN(C)CC2)nc2ccccn2c1=O	0.1	17.2	3973	2.0	-4.0	139.5*
COc1ccccc1Nc1ncccc1C(=O)NCc1ccccc1	-0.6	-3.4	20309*	-6.2	-3.4	-1.5
O=S(=O)(CCSc1ccc(C(F)(F)F)cn1)c1ccccc1	0.1	4.9	4484	3.2	-1.8	-0.4
COc1ccc(N(C(=O)c2ccco2)S(=O)(=O)c2cc(Cl)c(Cl)cc2Cl)cc1	-1.4	-5.6	23813*	3.5	-5.9	4.5
CCCOc1ccc(C2C(=O)N(C3CCCCC3)CC(=O)N2CCC)cc1OC (stereo not drawn)	0.4	1.6	20044*	-10.5	0.8	30.9*
Cc1cc(NC(=O)CN2CCCC(C)C2)no1 (stereo not drawn)	-0.9	-1.4	4143	1.9	-4.1	0.0
C=CCNc1oc(-c2cccc3ccccc23)nc1C#N	-0.5	-4.3	5476	7.9	-3.8	+
COc1ccccc1OCC(=O)Nc1ccc(C(N)=O)cc1	-1.6	-2.1	21458*	-11.4	-1.0	-0.9
O=C(NCc1ccccc1)c1ccc(Oc2ccc(C(=O)NCc3ccccc3)cc2)cc1	0.0	-2.0	2772	-7.6	0.7	-3.2
Nc1ccc(-c2nc3c(Cl)cc(N)cc3[nH]2)cc1	-0.1	2.1	2120	44.8*	-6.9	196.7*
c1ccc(C2=NN(c3ccccc3)C(c3ccco3)C2)cc1 (stereo not drawn)	-0.4	-5.8	2178	8.0	-2.3	126.0*
O=C(CCCCC(=O)NCCCc1ccccc1)NCCCc1ccccc1	-4.1	?	4073	7.4	-5.4	2.8
COc1ccccc1C=NNC(=O)C(=O)NN=Cc1ccccc1OC	-0.2	-3.2	2950	34.5*	-8.8	3.2
Cc1cc(=O)oc2cc(OC(=O)c3cncc(Br)c3)ccc12	-0.1	3.7	4416	-2.9	0.1	+
O=C1CCCN1CN(C(=O)c1ccccc1)c1ccccc1	-0.2	-1.3	3388	9.3	2.9	-0.5
Cc1ccc(-c2cc(C(=O)N3N=C(C(F)F)CC3(O)C(F)F)c3ccccc3n2)cc1C (stereo not drawn)	0.7	-12.2	10021	10.8	-5.0	12.7
O=C(/C=C/c1cccs1)Nc1nncs1	-11.5	-16.6	?	69.6*	?	-6.1
O=C(CSc1n[nH]c(-c2ccccc2)n1)Nc1ccc(N2CCOCC2)cc1	-0.3	-4.2	2496	-1.3	-2.2	0.7
CC(OC(=O)CCSc1ccccc1)C(=O)Nc1ccc(S(N)(=O)=O)cc1 (stereo not drawn)	4.8	-4.0	4707	-5.5	-0.5	2.4
